This note sets out measurements from PubChem BioAssay.

Assay [1] in a line: anti-His antibody binders, primary screen, artefact control for SMM control protein annotation, biochemical, small-molecule microarray, 635 nm fluorescence (AID 1128).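 Note: score merges feature fluorescence with signal-to-noise for each printed compound spot.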 The following applies: anti-His Alexa647 antibody binding, higher = more signal.
The subject of assay [2] is Human papillomavirus type 1a E7 protein (residues 1-88). Nature of the assay: HPV1a E7 small-molecule binders, primary screen, biochemical, small-molecule microarray, residues 1-88, 635 nm (AID 1129). The following applies: small-molecule microarray binding, fluorescence 635 nm; higher = more signal.
Assay [3] concerns the target Focal adhesion kinase 1 (Homo sapiens) (UniProt Q05397). Nature of the assay: small-molecule microarray binders of FAK, primary screen, biochemical, 635/667 nm fluorescence, BSA, DTT (AID 1130).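 Note: composite of spot emission at 667 nm and signal to noise over triplicate slides.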 The note with it: PTK2 binding, 635 nm fluorescence, higher = more signal.
In assay [4] the test system is Fibrinogen (Alexa647-labelled). Nature of the assay: fibrinogen binders on compound microarrays, profiling panel, artefact control for SMM control-protein annotation, biochemical, small-molecule microarray, 635/667 nm fluorescence (AID 1131).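 Note: z-score merges 667 nm fluorescence with per-spot signal-to-noise over triplicate slides.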 The following applies: fibrinogen-A647 binding fluorescence, higher = more signal.
The target of assay [5] is Follistatin (Homo sapiens) (UniProt P19883). Put plainly: follistatin binders on small-molecule microarrays, primary screen, biochemical, small-molecule microarray, 635/667 nm fluorescence (AID 1132). The note with it: FST binding, 635 nm fluorescence, higher = more signal.
Assay [6] addresses Fibroblast growth factor 2 (Homo sapiens) (UniProt P09038). Nature of the assay: FGF2 binders on small-molecule microarrays, primary screen, biochemical, small-molecule microarray, 635/667 nm fluorescence (AID 1133). The following applies: small-molecule microarray binding, FGF2, fluorescence 635/667; higher = more signal.
Assay [7] can be described thus: mitochondrial membrane potential change in A549 cells, profiling panel, cell-based, JC-1 fluorescence, basal, 24 h, 100 nL (AID 1138).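 Note: A549 lung adenocarcinoma cells under basal conditions with no added stimulus; test concentration not given here.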 The note with it: higher = more signal.
The test system of a further assay is Lefty1. Put plainly: Lefty1 binders on small-molecule microarrays, primary screen, biochemical, small-molecule microarray, 635/667 nm fluorescence (AID 1139). The following applies: small-molecule microarray binding, fluorescence 635/667; higher = more signal.
Assay [8] has as its system wheat germ agglutinin (Triticum aestivum), Alexa647-labelled. Put plainly: wheat germ agglutinin binders on compound microarrays, profiling panel, artefact control for SMM control-protein annotation, biochemical, small-molecule microarray, 635/667 nm fluorescence (AID 1140).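 Note: score merges 667 nm feature emission with signal to noise over triplicate slides.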 The note with it: WGA-A647 binding, 635 nm fluorescence, higher = more signal.
Assay [9] concerns the target Luciferin 4-monooxygenase (Photinus pyralis) (UniProt P08659). Nature of the assay: firefly luciferase enzyme inhibitors, primary screen, biochemical, luminescence, purified enzyme, 2006 set (AID 1141).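 Note: cell-free assay with purified firefly luciferase at 100 ng per well in PBS; test concentration not given here.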 The note with it: SteadyGlo luminescence, 30 min, higher = more signal, called active from +8 up or from −8 down.
In assay [10] the test system is Wnt5a (protein binding on small-molecule microarray). Nature of the assay: Wnt5a binders on small-molecule microarray, primary screen, biophysical, 635/667 nm fluorescence (AID 1142).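 Note: fluorescence read at 667 nm with signal to noise per printed feature.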 The note with it: 635 nm fluorescence, higher = more signal.
Assay [11] is described as follows: cell viability in Huh7 cells, primary screen, cytotoxicity control for HCV replication inhibitor project, CellTiter-Glo luminescence, basal, 48 h (AID 1143).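 Note: Huh7 hepatoma cells carrying a hepatitis C replication reporter with no stimulus; test concentration not given here.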 The note with it: Huh7 HCV replicon, higher = more signal, called active from +8 up or from −8 down.
A short description of assay [12]: P. aeruginosa biofilm formation inhibitors, primary screen, PAO1 strain, BacTiter-Glo luminescence, LB-PBS (AID 1144). The note with it: 12 h, higher = more signal.
Assay [13] is described as follows: CREB reporter modulators without forskolin, primary screen, cell-based, PC12, CRE-LacZ reporter, unstimulated (AID 1145). The following applies: no forskolin, luminescence, 4.5 h, higher = more signal, called active from +8 up or from −8 down.
Assay [14] in a line: CREB reporter modulators under forskolin, primary screen, cell-based, PC12, CRE-LacZ reporter, forskolin-stimulated (AID 1146).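 Note: PC12 cells with 6xCRE LacZ reporter stimulated by forskolin 10 µM; beta-galactosidase reporter signal reflecting CREB driven transcription.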 The note with it: luminescence, 4.5 h, higher = more signal, called active from +8 up or from −8 down.
The target of assay [15] is Streptavidin (Streptomyces avidinii) (UniProt P22629). Nature of the assay: streptavidin binders on small-molecule microarray, primary screen, artefact control for SMM compound annotation, biophysical, 635/667 nm fluorescence (AID 1147).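 Note: signal reflects streptavidin binding to arrayed compounds as a control protein.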 The note with it: streptavidin binding, higher = more signal.
The nature of assay [16]: small-molecule binders of probe aInhba, primary screen, biochemical, small-molecule microarray, 635/667 nm fluorescence (AID 1148).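 Note: score merges 667nm spot fluorescence with signal-to-noise for antibody binding to printed compounds.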 The following applies: higher = more signal.
The target in assay [17] is Torsin-1A (Homo sapiens) (UniProt O14656). Put plainly: torsin A binders from cell lysate, primary screen, small-molecule microarray, wild-type, 635/667 nm (AID 1149). The following applies: COS7 hTOR1A-WT lysate, 635 nm fluorescence, higher = more signal.
Assay [18] shares this target. Put plainly: small-molecule binders of mutant TOR1A in lysate, primary screen, cell lysate, small-molecule microarray, COS7 lysate, 635/667 nm fluorescence (AID 1150).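 Note: score pools 667 nm emission and signal to noise measuring lysate protein binding.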 The following applies: COS7 hTOR1A mutant lysate, 635 nm fluorescence, higher = more signal.
Assay [19] has as its system Sonic hedgehog protein (Shh). Nature of the assay: small-molecule binders of Shh protein, primary screen, biochemical, small-molecule microarray, 635/667 nm fluorescence (AID 1151).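 Note: Shh protein binding to compounds spotted on small-molecule microarray slides; score combines spot fluorescence intensity with signal-to-noise across triplicate slides.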 The following applies: small-molecule microarray binding, 635 nm fluorescence; higher = more signal.

Structures are written as SMILES. Calls of active or inactive are those of the source. Unless noted, the rule behind the calls is not given here.

Sequence of Fibroblast growth factor 2 (Homo sapiens) (P09038 whole entry, looked up): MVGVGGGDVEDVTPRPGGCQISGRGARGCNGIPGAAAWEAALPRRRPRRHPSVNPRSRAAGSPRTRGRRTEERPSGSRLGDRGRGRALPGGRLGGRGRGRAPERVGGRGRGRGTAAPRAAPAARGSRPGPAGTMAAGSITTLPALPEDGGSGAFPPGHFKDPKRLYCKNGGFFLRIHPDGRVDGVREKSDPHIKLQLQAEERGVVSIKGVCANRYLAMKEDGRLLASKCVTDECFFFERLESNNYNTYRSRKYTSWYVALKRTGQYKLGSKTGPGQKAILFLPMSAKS
Sequence of Luciferin 4-monooxygenase (Photinus pyralis) (P08659 whole entry, looked up): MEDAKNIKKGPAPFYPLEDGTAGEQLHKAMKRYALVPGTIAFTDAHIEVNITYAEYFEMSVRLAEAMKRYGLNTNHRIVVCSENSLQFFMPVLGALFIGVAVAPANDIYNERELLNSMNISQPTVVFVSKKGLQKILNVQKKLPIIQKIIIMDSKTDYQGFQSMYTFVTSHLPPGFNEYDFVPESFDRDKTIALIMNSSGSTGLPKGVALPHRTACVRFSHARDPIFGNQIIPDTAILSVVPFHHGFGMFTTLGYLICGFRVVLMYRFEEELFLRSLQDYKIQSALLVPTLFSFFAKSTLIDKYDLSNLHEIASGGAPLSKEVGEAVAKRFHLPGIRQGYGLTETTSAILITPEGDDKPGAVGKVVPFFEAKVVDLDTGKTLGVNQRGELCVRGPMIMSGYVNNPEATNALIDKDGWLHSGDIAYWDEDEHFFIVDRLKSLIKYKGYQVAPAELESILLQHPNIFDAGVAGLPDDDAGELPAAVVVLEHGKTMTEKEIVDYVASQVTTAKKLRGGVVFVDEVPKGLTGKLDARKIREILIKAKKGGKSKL
Sequence of Streptavidin (Streptomyces avidinii) (P22629 whole entry, looked up): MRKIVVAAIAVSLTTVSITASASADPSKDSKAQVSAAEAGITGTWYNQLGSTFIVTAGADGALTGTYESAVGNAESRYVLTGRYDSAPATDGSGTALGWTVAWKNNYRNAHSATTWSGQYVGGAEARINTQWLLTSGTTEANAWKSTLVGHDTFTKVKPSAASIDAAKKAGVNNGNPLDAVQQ
Sequence of Torsin-1A (Homo sapiens) (O14656 whole entry, looked up): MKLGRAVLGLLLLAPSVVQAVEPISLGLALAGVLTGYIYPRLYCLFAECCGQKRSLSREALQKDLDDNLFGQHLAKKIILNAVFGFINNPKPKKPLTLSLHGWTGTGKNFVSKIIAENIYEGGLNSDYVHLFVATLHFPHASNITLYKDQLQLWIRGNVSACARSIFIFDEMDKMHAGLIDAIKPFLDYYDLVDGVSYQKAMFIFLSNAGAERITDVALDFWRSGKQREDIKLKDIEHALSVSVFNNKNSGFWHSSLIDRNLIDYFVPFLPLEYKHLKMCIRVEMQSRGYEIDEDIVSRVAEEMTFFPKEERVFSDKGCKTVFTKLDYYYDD
Sequence of Focal adhesion kinase 1 (Homo sapiens) (Q05397 whole entry, looked up): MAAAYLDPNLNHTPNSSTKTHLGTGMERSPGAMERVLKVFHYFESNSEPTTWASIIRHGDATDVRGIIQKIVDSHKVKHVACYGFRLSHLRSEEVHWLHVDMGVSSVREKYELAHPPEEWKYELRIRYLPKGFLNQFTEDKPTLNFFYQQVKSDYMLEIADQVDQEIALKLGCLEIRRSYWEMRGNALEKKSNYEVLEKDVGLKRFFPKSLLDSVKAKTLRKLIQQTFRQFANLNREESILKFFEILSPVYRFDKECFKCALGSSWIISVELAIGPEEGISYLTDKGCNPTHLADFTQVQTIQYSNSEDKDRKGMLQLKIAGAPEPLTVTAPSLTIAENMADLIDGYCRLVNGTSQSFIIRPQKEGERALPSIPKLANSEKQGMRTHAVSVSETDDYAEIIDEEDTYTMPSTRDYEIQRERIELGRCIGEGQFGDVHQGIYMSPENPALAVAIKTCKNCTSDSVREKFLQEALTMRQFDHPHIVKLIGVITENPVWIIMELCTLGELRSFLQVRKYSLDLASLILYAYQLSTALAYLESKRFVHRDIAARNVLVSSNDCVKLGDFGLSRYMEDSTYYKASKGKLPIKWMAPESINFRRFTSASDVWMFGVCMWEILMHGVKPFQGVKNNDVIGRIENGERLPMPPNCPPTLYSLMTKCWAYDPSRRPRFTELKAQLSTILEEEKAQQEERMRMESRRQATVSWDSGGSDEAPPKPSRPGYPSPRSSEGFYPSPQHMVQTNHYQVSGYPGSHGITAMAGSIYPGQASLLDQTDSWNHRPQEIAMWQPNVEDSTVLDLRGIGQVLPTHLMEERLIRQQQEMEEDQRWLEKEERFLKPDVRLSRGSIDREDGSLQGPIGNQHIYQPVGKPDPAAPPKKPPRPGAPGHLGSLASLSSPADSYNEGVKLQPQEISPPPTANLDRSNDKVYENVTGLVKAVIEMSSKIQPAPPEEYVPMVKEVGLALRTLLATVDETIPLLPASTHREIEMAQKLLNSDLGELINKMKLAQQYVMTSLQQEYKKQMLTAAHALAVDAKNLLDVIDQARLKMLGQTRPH
Sequence of Follistatin (Homo sapiens) (P19883 whole entry, looked up): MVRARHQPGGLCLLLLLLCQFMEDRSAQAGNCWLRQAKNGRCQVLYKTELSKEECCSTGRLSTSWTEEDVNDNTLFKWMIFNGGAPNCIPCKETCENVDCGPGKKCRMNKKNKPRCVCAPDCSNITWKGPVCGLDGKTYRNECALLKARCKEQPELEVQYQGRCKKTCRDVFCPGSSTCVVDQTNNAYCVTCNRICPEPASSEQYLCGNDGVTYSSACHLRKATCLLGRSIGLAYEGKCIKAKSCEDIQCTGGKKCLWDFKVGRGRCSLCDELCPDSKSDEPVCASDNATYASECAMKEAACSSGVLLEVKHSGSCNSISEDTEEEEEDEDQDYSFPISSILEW

`CCOC(=O)C[C@H]1[C@H](OC(=O)c2ccc(C(=O)c3ccccc3)cc2)[C@@H](NC(=O)Cc2ccc(OC)cc2)c2cc(OCCCO)ccc2N1C(=O)c1ccc2ccccc2n1`: the composite z-score in assay [1] is 0.325; in assay [2], 0.727; in assay [3], -0.314; in assay [4] it was 0.858; in [5], 0.513; in assay [6], 0.312. Further, the composite z-score is 0.735 in the assay with Lefty1; -0.028 in assay [8]; 0.112 in assay [10]; 0.619 in assay [15]; 0.158 in assay [16]; -0.202 in the assay with Torsin-1A (Homo sapiens) [17]. In addition, the composite z-score with Torsin-1A (Homo sapiens) [18] is 0.561; in assay [19], 0.671. In addition, the z-score was 0.842 in [7]; -0.849 (inactive) in [9]; 0.0378 (inactive) in assay [11]; -0.193 (inactive) in assay [12]; 0.745 (inactive) in assay [13]; -0.668 (inactive) in assay [14].

For `C=CCNC(=O)[C@@H]1[C@H]2C(=O)O[C@H](c3ccccc3)[C@H](c3ccccc3)N2[C@H](c2ccc(OCCO)cc2)[C@@]12C(=O)N(C(=O)OCCOC)c1ccc(C#CCC(C(=O)OC)C(=O)OC)cc12`, the composite z-score in assay [1] was 1.67; in assay [2], 1.16; in assay [3], 1.31; in assay [4], 0.603; in assay [5], 1.24; in [6], 1.48. Besides, the composite z-score with Lefty1 stood at 0.991; in [8], 1.05; in assay [10], 0.486; in assay [15] it was 0.386; in [16] it was 0.322; with Torsin-1A (Homo sapiens) [17], 0.126. Moreover, the composite z-score with Torsin-1A (Homo sapiens) [18] is 0.681; in assay [19], 1.09. Also, the z-score is -1.18 in assay [7]; -0.262 (inactive) in assay [9]; -2.47 (inactive) in assay [11]; 0.975 (inactive) in assay [12]; 0.208 (inactive) in assay [13]; -0.208 (inactive) in assay [14].

Turning to `CO[C@H]1O[C@H](CO)[C@@H](OC(=O)Nc2ccccc2-c2ccccc2)[C@H](OC(=O)Nc2ccccc2-c2ccccc2)[C@@H]1OC(=O)Nc1ccccc1-c1ccccc1`, the composite z-score came out at 0.747 in assay [1]; 1.23 in assay [2]; 0.993 in assay [3]; 0.906 in assay [4]; 1.2 in assay [5]; 0.814 in assay [6]. Also, the composite z-score with Lefty1 stood at 0.55; in assay [8], 0.827; in [10] it was 0.689; in assay [15] it was 1.08; in assay [16], 0.173; with Torsin-1A (Homo sapiens) [17], 0.1. The composite z-score came out at 0.53 with Torsin-1A (Homo sapiens) [18] and 1.37 in assay [19]. In addition, the z-score in assay [7] is -0.00054; in assay [9], -0.858 (inactive); in assay [11], -3.41 (inactive); in assay [12], -0.399 (inactive); in assay [13], 0.391 (inactive); in assay [14] it was 0.0225 (inactive).

`Cc1ccc(/C=C/C=O)cc1`: the composite z-score in assay [1] is -0.0082; in assay [2] it was -0.872; in [3], -0.0083; in assay [4], 0.698; in [5] it was -0.186; in assay [6] it was -0.245. In addition, the composite z-score is -0.709 with Lefty1; 0.0368 in assay [8]; -0.355 in [10]; -0.461 in assay [15]; -0.176 in [16]; -1.39 with Torsin-1A (Homo sapiens) [17]. In addition, the composite z-score was -0.357 with Torsin-1A (Homo sapiens) [18] and -0.327 in assay [19]. Further, the z-score in assay [7] is 0.843; in assay [9], -1.19 (inactive); in assay [11], 0.0606 (inactive); in [12], 0.38 (inactive); in assay [13] it was -0.141 (inactive); in assay [14], 0.243 (inactive).

In the case of `CC(C)(C)OC(=O)CC[C@@]1(C(=O)N2CCCCC2)N=C(c2ccc(OCCCO)cc2)O[C@@H]1c1ccccc1`, the composite z-score in [1] was determined as 1.87; in assay [2], 1.25; in assay [3], 0.744; in assay [4], 1.02; in [5], 1.09; in assay [6], 1.04. The composite z-score came to 0.501 with Lefty1; 1.27 in assay [8]; 0.94 in assay [10]; 1.82 in [15]; 0.283 in [16]; 0.766 in the assay with Torsin-1A (Homo sapiens) [17]. Also, the composite z-score with Torsin-1A (Homo sapiens) [18] is 0.912; in assay [19], -0.45. For the same molecule, the z-score in assay [7] is 1.09; in assay [9], -1.73 (inactive); in [11], -2.99 (inactive); in assay [12] it was -0.34 (inactive); in assay [13] it was 1.66 (inactive); in assay [14], 0.127 (inactive).
